Bioassay records as filed in PubChem.
Rows were chosen to be rich in hits. Some 5.4% of all compounds tested hit in one or more screens of this group.
Granule exo inh: blocks lytic granule exocytosis; AID 651702; hit rate 0.66% among 360,000; inhibition, % at 10 µM; TALL-104 LAMP-1 surface exposure, flow cytometry; cells stimulated with thapsigargin and PMA;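 active means inhibition above about 55%, limit read from the data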
beta cell repl: MIN6 beta-cell proliferation induction; MIN6 cells proliferation, ATPlite luminescence, 48 h; cells starved in 0.2% serum; 100% = growth in 10% serum; proliferation, % at 10 µM; hit rate 0.29% among 330,000; AID 2380;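 active means compounds whose signal lies at least 3.5 SD above the mean of all wells on their plate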
ALR H2O2 inh: human ALR oxidase inhibition via reduced H2O2; P55789; purified ALR, DTT oxidation, H2O2 HRP-luminol luminescence; inhibition, % (test concentration not listed); hit rate 3.8% among 290,000; AID 485317;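 active means mean replicate inhibition above about 79%, with every replicate also reaching it, limit read from the data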
Target sequence (P55789 whole entry, looked up): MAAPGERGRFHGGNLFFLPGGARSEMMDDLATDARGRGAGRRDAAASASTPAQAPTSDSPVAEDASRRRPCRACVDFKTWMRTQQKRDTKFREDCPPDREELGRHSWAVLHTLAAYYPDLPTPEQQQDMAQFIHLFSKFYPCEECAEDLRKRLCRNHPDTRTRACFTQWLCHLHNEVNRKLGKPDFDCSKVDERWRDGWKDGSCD
SMARCA2 activ: SMARCA2 function activation, primary screen; MG213 cells, MMTV-luciferase reporter, dexamethasone, overnight; activation, % at 9.1 µM; hit rate 1% among 370,000; AID 652017; in the data active means activation above about 7.8%
PfM18AAP inh: blocks P. falciparum M18 aspartyl aminopeptidase; recombinant PfM18AAP, H-Glu-NHMec fluorogenic cleavage; inhibition, % at 7.35 µM; hit rate 1.2% among 290,000; AID 1822;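 active means inhibition above the campaign mean inhibition over all tested compounds plus 3 SD, cut at about 28% in these data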
JMJD2C inh: inhibitors of human GASC-1 (JMJD2C) demethylase; hit rate 0.069% among 330,000; Q9H3R0; inhibition, % at 2.35 µM; GST-JMJD2C(1-420) H3K9me3 demethylation, DELFIA europium;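 active means more than half of a compound's replicate wells show inhibition beyond 50%, single wells judged on their own value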;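 further: signal counts dimethyl H3K9 product captured on neutravidin plate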
Target sequence (Q9H3R0 1-420 limits assumed): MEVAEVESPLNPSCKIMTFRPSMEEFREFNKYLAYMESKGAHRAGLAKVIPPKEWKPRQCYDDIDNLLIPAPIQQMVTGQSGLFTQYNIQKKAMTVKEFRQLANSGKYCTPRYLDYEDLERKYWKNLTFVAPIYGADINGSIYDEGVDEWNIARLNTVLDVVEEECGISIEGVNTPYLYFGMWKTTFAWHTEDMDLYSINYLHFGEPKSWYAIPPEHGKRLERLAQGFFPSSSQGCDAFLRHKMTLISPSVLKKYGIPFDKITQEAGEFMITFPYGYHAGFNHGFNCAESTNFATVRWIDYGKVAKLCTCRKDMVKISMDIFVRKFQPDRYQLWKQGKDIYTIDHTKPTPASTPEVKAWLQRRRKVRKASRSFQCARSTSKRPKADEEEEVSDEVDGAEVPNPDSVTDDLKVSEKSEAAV
SMARCA2 act conf: SMARCA2 activation, confirmation screen | hit rate 30% among 3,500 | shares compounds with SMARCA2 activ | MG213 cells, MMTV-luciferase with dexamethasone, luminescence, overnight; MG213 cells expressing E1A, Rb sequestered; DMSO wells 0%, reference activator 100% | activation, % at 9.1 µM;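 active means activation above its plate's cutoff, the mean activation of tested wells plus 3 SD, cut at about 7.9% in these data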
VP16 Luc act: counter-screen for SMARCA2 activators: GAL4-VP16 luciferase reporter activation; AID 686939; hit rate 41% among 3,500; shares compounds with SMARCA2 activ; HEK293 GAL4-VP16 pG5luc reporter, luciferase luminescence; scaled: DMSO wells 0%, SAHA wells 100%; activation, % at 9.1 µM;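 active means activation above the solvent-only control well mean plus 3 SD, averaged across control plates, cut at about 5.2% in these data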
A number is an active result; . = inactive; / = no result shown.

SMILES	Granule exo inh	beta cell repl	ALR H2O2 inh	SMARCA2 activ	PfM18AAP inh	JMJD2C inh	SMARCA2 act conf	VP16 Luc act
CCOC(=O)/C=C(\C)N1N=C(c2ccccc2)CC1c1ccccc1 (stereo unspecified)	.	.	.	8.3	.	.	.	9.2
Cn1c(=O)oc2cc(S(=O)(=O)N3CCN(c4cccc(C(F)(F)F)c4)CC3)ccc21	/	/	/	.	/	/	/	/
CCOc1ccccc1NC(=O)C1CCCN1S(=O)(=O)c1ccc2c(c1)C(C)(C)C(=O)N2C (stereo unspecified)	.	/	/	.	/	/	/	/
COc1cccc(/C=C/c2ccc3cccc(O)c3n2)c1	.	.	.	14	.	.	.	23
Cc1ccc(NC(=O)CN2CCN(c3nc(-c4ccccc4)cs3)CC2)cc1C	/	/	/	.	/	/	/	/
CCCCCCCCN1[C@@H](CC(=O)OCC)c2ccc(C(F)(F)F)cc2S1(=O)=O	.	.	.	.	/	.	/	/
CCc1ccc(-n2nc3cc(C)c(N)cc3n2)cc1	.	.	.	11	.	.	.	13
Fc1ccccc1CSc1ncn[nH]1	.	.	.	9.0	.	.	.	.
Cc1cccc(OCc2cc(-c3ccccc3)no2)c1C	.	.	.	8.9	.	.	.	6.5
CCN(CC)c1ccc(N=Cc2ccc([N+](=O)[O-])o2)cc1	.	.	/	.	.	.	/	/
COc1ccc(C(=O)Nc2cccc(C)c2)cc1	.	.	.	9.6	.	.	13	8.4
CC(=O)n1cc(/C=C2/N=C(c3ccccc3)OC2=O)c2ccccc21	.	.	.	8.2	.	.	.	.
CN(C)CCCN(C(=O)/C=C/c1cccs1)c1nc2ccc(F)cc2s1	.	.	.	.	.	.	/	/
Cc1cccc(NC(=O)Nc2cnccn2)c1	.	.	.	.	.	.	/	/
O=C(O)c1ccc(/C=C2/SC(=S)N(Cc3ccccc3)C2=O)cc1	.	/	.	.	.	.	/	/
COc1ccc(C(Nc2cc(C)ccn2)c2ccc3ccc(C)nc3c2O)cc1 (stereo unspecified)	.	.	.	10	.	.	.	.
COc1ccc(NC(=O)c2ccccc2)cc1	.	.	.	.	/	.	/	/
CC1=Nn2c(nc3sc4c(c3c2=O)CCCC4)SC1	.	.	.	10	.	.	.	.
CC(=O)N1CCC2(CC1)C(C#N)=C(N)Oc1c2sc2nc(C)cc(C)c12	.	.	/	.	.	.	/	/
Cn1cc(C2(C)CCOc3ccccc32)c2ccccc21 (stereo unspecified)	/	/	/	.	/	/	/	/
Cc1cccc(NC(=O)c2ccccn2)c1C	.	.	/	8.3	.	.	13	8.4
CCCCCCCCN1C(=O)[C@@H](CC(=O)NCc2ccc(OC)c(OC)c2)C[C@@]2(C(=O)OC)C1=C[C@H](C(C)(C)C)O[C@@H]2C	/	/	/	.	/	/	/	/
CCN(CC)CCCNC(=O)CSc1c2c(nc3cc(Cl)ccc13)CCCC2	.	.	.	.	.	.	/	/
O=C(O)c1ccc2c(c1)OCCOCCOCCOCCOCCO2	.	.	.	.	.	.	/	/
CCn1c(SCC(=O)Nc2ccc(-c3nc4ccc(C)cc4s3)cc2)nnc1-c1ccccc1	/	.	.	/	.	.	/	/
SMILES	Granule exo inh	beta cell repl	ALR H2O2 inh	SMARCA2 activ	PfM18AAP inh	JMJD2C inh	SMARCA2 act conf	VP16 Luc act
CC(C)c1c(C(=O)Nc2ccccc2)c(-c2ccccc2)c(-c2ccc(F)cc2)n1CC[C@@H](O)C[C@@H](O)CC(=O)O	/	/	/	17	/	/	13	.
CCC1CCCN1Cn1cnc2c([nH]c3ccc(C)cc32)c1=O (stereo unspecified)	.	.	.	.	.	.	/	/
Cc1ccc(C(=O)NCCc2nc3ccccc3[nH]2)cc1[N+](=O)[O-]	.	.	.	8.6	.	.	.	.
CC(C)N1CCC(N2CCN(Cc3ccc(-c4ccc(Cl)cc4)o3)CC2CCO)CC1 (stereo unspecified)	.	.	.	9.9	.	.	.	.
COc1ccc(-c2csc(C(O)c3ccc(F)cc3)n2)cn1 (stereo unspecified)	.	/	/	8.1	/	/	.	.
C[C@H]1CN([C@@H](C)CO)C(=O)CCCn2cc(nn2)CO[C@@H]1CN(C)C(=O)c1ccc(N2CCN(C)CC2)cc1	.	/	/	8.2	/	/	.	.
C=CCn1c(SCC(=O)Nc2ccc(-c3nc4ccc(C)cc4s3)cc2)nnc1-c1ccncc1	.	.	/	8.9	.	.	.	9.2
Cc1cc2cc(OCc3ccccc3)ccc2n1C	.	.	/	13	.	.	.	8.1
O=C(N/N=C/C(Br)=C\c1ccccc1)c1cccs1	.	.	.	18.2	.	.	.	11.0
COc1ccc(-n2c(CN3CCC(C(N)=O)CC3)nc3ccc([N+](=O)[O-])cc3c2=O)c(OC)c1	.	.	.	8.0	.	.	.	.
COc1cc(/C=C/c2ccc3cccc(O)c3n2)cc(Br)c1OC	.	.	.	8.4	.	.	.	34
COc1ccc(OC)c2sc(N(CCN(C)C)C(=O)/C=C/c3cccs3)nc12	.	.	.	15	.	.	17	.
Cc1cc(NC(=O)Cc2cn(C)c3ccccc23)ccc1Nc1cccnc1	/	/	/	.	/	/	/	/
O=[N+]([O-])c1nn(-c2ccccc2)n(O)c1=NCCc1ccccc1	.	.	.	11	.	.	.	.
CCOC(=O)N(C)[C@H]1C[C@H]2c3[nH]c4c(-c5ccc6c(c5)OCO6)cccc4c3CCN2C(=O)[C@H]1[C@H](C)O	/	/	/	.	/	/	/	/
O/N=C\c1ccc(-c2ccccc2)o1	.	.	78	9.5	.	.	.	.
COC(=O)[C@]12C[C@H](CC(=O)NCc3ccccc3)C(=O)N(Cc3ccco3)C1=C[C@H](C(C)(C)C)O[C@@H]2C	/	/	/	.	/	/	/	/
COC(=O)C1=C(C)N(Cc2ccccc2C(F)(F)F)C(=NCc2cccc(C(F)(F)F)c2)NC1c1ccc(C(F)(F)F)cc1 (stereo unspecified)	/	/	/	10.2	/	/	.	.
COc1ccc(-c2csc(C)n2)cc1Br	.	.	/	.	.	.	/	/
Cc1cc([N+](=O)[O-])ccc1NC(=O)c1ccco1	.	.	.	.	.	.	/	/
Fc1ccccc1-c1n[nH]c(=S)n1N=Cc1ccc(-c2ccccc2)cc1	/	/	/	.	/	/	/	/
Cc1csc(NC(=O)CSc2ccccc2F)n1	.	.	.	8.4	.	.	.	.
